SMILES strings stand for the structures. The campaign covered roughly 350,000 compounds. About 5,500 (1.6%) were called active. The sample holds actives, similar compounds and a random draw of the others, so the mix is not that of the screen.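 How the source made its calls: active means significant combined selectivity score with lowered wild-type GFP, culture density cut under 30%, mutant RFP and density less affected; inactive means any of these conditions unmet.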

Among the data in PubChem BioAssay AID720706 (Broad Institute, 2013) are GFP signal change (wild-type ribosome), OD600 change and RFP signal change values, retold here.

The nature of this test: reduced GFP signal of wild-type E. coli, primary screen, bacterial rRNA inhibitor project, GFP/RFP fluorescence, OD600, single point (AID 720706). The conditions noted are these: E. coli WT GFP vs humanized-ribosome RFP mutants, 24 h; GFP signal change (wild-type ribosome): stronger effect = lower value, DMSO median 0, no signal -100; OD600 change: measured here: OD600 growth, DMSO median 0, no signal -100; RFP signal change: measured here: RFP humanized mutant strains, DMSO median 0, no signal -100, concentration not given here.
On to `CC(C)(C)[S@@](=O)N1Cc2cc(C(=O)O)nc(-c3cccc(-c4cccc(F)c4)c3)c2[C@H]1CCO`, for which the GFP signal change (wild-type ribosome) is 4.83% (inactive), the OD600 change was 5.04% and the RFP signal change was 0.24%.
Take `COc1ccc(NC(=O)N(C)C[C@@H]2OCCCC[C@@H](C)Oc3ccc(NS(C)(=O)=O)cc3C(=O)N([C@@H](C)CO)C[C@H]2C)cc1`: the GFP signal change (wild-type ribosome) is -0.988% (inactive), the OD600 change is -5.29% and the RFP signal change was 0.0065%.
Turning to `COc1ccc(CN(C)C[C@@H]2OCCCC[C@H](C)Oc3ccc(NS(=O)(=O)c4cccs4)cc3C(=O)N([C@H](C)CO)C[C@@H]2C)cc1`, the GFP signal change (wild-type ribosome) was 1.91% (inactive), the OD600 change is -7.75% and the RFP signal change was 1.8%.
Regarding `O=C(N[C@H]1CC[C@@H](CCNS(=O)(=O)Cc2ccccc2)O[C@H]1CO)c1ccccc1F`, the GFP signal change (wild-type ribosome) is 1.77% (inactive), the OD600 change is 2.62% and the RFP signal change was 1.25%.
Take `CC[C@@H]1CC=CC[C@H](C)Oc2ccccc2C(=O)N(C)[C@H](Cc2ccccc2)C(=O)N1` (mixture of isomers): the GFP signal change (wild-type ribosome) was -6.42% (inactive), the OD600 change is -18.3% and the RFP signal change was -6.01%.
For `CCCNC(=O)N(C)C[C@H]1Oc2ncc(-c3ccc(C(=O)N(C)C)cc3)cc2C(=O)N([C@@H](C)CO)C[C@@H]1C`, in that order: 6.11% (inactive), 12.2% and -1.77%.
For the compound `CC=Cc1ccc2n(c1=O)C[C@@H]1[C@@H](CO)[C@H](C(=O)N(C)C)N(CC3CCOCC3)[C@H]21` (mixture of isomers), the GFP signal change (wild-type ribosome) is 2.33% (inactive), the OD600 change is -5.67% and the RFP signal change was 0.865%.
`COc1ccc2c3c([nH]c2c1)[C@@H](CO)N(C(C)=O)CC31CCN(Cc2ccccc2Cl)CC1`: the GFP signal change (wild-type ribosome) was -2.42% (inactive), the OD600 change is -9.54% and the RFP signal change amounted to 4.49%.
For `COc1ccc(-c2n[nH]c3c2CN(C(=O)c2ccc(F)cc2)CC3)cc1`, in that order: -24% (active), -10.1% and -0.0738%.
On to `O=C(NCc1ccccc1Cl)NC(=O)c1csc([N+](=O)[O-])c1`, for which the GFP signal change (wild-type ribosome) was 12.9% (inactive), the OD600 change was 2.99% and the RFP signal change came out at 1.52%.
For the compound `O=C(/C=C/c1ccc(Cl)cc1)N1CCN(c2ccccc2[N+](=O)[O-])CC1`, the GFP signal change (wild-type ribosome) was -31% (inactive), the OD600 change was -42.6% and the RFP signal change was -26.6%.
As for `COc1cccc(CN2CC3(CN(Cc4ccccn4)C3)c3c([nH]c4cc(OC)ccc34)[C@@H]2CO)c1`, the GFP signal change (wild-type ribosome) is 0.969% (inactive), the OD600 change was 8.73% and the RFP signal change turned out to be 5.99%.
For the compound `COC(=O)c1cc(C)sc1NC(=O)CC1Nc2ccccc2NC1=O` (stereo not given), the GFP signal change (wild-type ribosome) is -18.4% (active), the OD600 change amounted to -7.76% and the RFP signal change came to 12.5%.
`CCC(C)CN1C(=O)CN(S(C)(=O)=O)CC1(C)C(=O)Nc1ccc2c(c1)OCCO2` (stereo not given): the GFP signal change (wild-type ribosome) is 11.4% (inactive), the OD600 change is 6.25% and the RFP signal change was 0.462%.
On to `CCCc1cc(=O)oc2cc(OCC(=O)Nc3ccc(CN4CCOCC4)cc3)c(Cl)cc12`, for which the GFP signal change (wild-type ribosome) was 0.107% (inactive), the OD600 change was 0.304% and the RFP signal change was -1.17%.
Consider `CN(C)C(=O)c1ccc(-c2ccc(C3[C@@H]4CN(S(=O)(=O)c5cccc(Cl)c5)C[C@H]3N4)cc2)cc1` (stereo not given in full), for which the GFP signal change (wild-type ribosome) is -4.17% (inactive), the OD600 change was found to be -4.3% and the RFP signal change stood at 1.15%.
For `O=C([C@@H]1[C@@H](CO)[C@@H]2Cn3c(ccc(C4=CCCCC4)c3=O)[C@H]1N2Cc1nccs1)N1CCCCC1`, the GFP signal change (wild-type ribosome) is -2.47% (inactive), the OD600 change was 3.59% and the RFP signal change was 1.3%.
Take `CN(C)CCCN(C(=O)c1ccc(S(=O)(=O)N2CCCCCC2)cc1)c1nc2cc3c(cc2s1)OCCO3`: the GFP signal change (wild-type ribosome) was -30% (active), the OD600 change is -20.1% and the RFP signal change is 0.23%.
Turning to `C[C@@H]1CN([C@H](C)CO)C(=O)Cc2cc(NC(=O)C3CCCCC3)ccc2O[C@@H]1CN(C)Cc1ccc(C(F)(F)F)cc1`, the GFP signal change (wild-type ribosome) was -2.69% (inactive), the OD600 change was 1.55% and the RFP signal change is 2.15%.
For `Cc1nn(C)c(C)c1S(=O)(=O)N1CCC(CO)(Cc2ccc(Cl)cc2)CC1`, in that order: -22% (active), -16.9% and 0.06%.
For the compound `Cc1ccccc1OS(=O)(=O)c1cccc([N+](=O)[O-])c1`, the GFP signal change (wild-type ribosome) was -22.9% (active), the OD600 change is -15.1% and the RFP signal change was -4.54%.
Regarding `O=C(C[C@@H]1CC[C@H]2[C@@H](COC[C@H](O)CN2C(=O)Nc2ccccc2)O1)NCCc1ccncc1`, the GFP signal change (wild-type ribosome) was 6.3% (inactive), the OD600 change was 12.9% and the RFP signal change came out at -0.44%.
Consider `CC1CCCCC12NC(=O)N(CC(=O)OCC(=O)NCc1ccc(F)cc1)C2=O` (stereo not given), for which the GFP signal change (wild-type ribosome) is -2.84% (inactive), the OD600 change was -0.669% and the RFP signal change came to -1.07%.
For the compound `CCCNC(=O)N(C)C[C@@H]1Oc2ncc(-c3ccccc3F)cc2C(=O)N([C@@H](C)CO)C[C@H]1C`, the GFP signal change (wild-type ribosome) is 0.96% (inactive), the OD600 change stood at 11.5% and the RFP signal change is -3.35%.
For the compound `C[C@@H]1CN([C@H](C)CO)S(=O)(=O)c2ccc(-c3ccccc3)cc2O[C@@H]1CN(C)C(=O)CC1CC1`, the GFP signal change (wild-type ribosome) was -1.82% (inactive), the OD600 change was -12.8% and the RFP signal change was 1.01%.
`O=C(/C=C/c1ccc2c(c1)OCCO2)c1ccc(O)cc1`: the GFP signal change (wild-type ribosome) was -19.8% (active), the OD600 change was -11.6% and the RFP signal change is 6.75%.
For the compound `CNC[C@H]1OCCCC[C@H](C)Oc2ccc(NS(=O)(=O)c3ccc(Cl)cc3)cc2C(=O)N([C@@H](C)CO)C[C@@H]1C`, the GFP signal change (wild-type ribosome) is 3.9% (inactive), the OD600 change is 3.87% and the RFP signal change was 0.215%.
For `O=C(CCc1ccc(O)cc1)NN=Cc1cc(Br)ccc1O`, in that order: -37.7% (inactive), -33.3% and -8.11%.
With `COc1ccccc1N1CCN(Cc2cc(OC)c3c(c2)OCO3)CC1`, the GFP signal change (wild-type ribosome) was -2.5% (inactive), the OD600 change was -4.28% and the RFP signal change was -3.78%.
As to `O=C1CN(Cc2ccccc2)C[C@H]2[C@H](c3ccc(-c4ccccc4)cc3)[C@@H](CO)N12`, the GFP signal change (wild-type ribosome) was 4.87% (inactive), the OD600 change is -18% and the RFP signal change came to 11.1%.
